Data from the supplement of paper PMC11732987, “Enantioselective OTUD7B fragment discovery through chemoproteomics screening and high-throughput optimisation” (Communications Chemistry, 2025).

Legend:
Test in all cases: log2 ratio of Biotin-Ahx-Ub-VS probe labelling (fragment/DMSO); higher = less target engagement (more negative = stronger competition), active = hit call of the paper (q ≤ 0.05, log2 ratio ≤ -1)
Conditions in all cases: compound concentration: 200 uM; treatment time: 3 h
[1] = target: USP34 (UniProt Q70CQ2)
Sequence of USP34 (Q70CQ2 whole entry, the tested form may be a part): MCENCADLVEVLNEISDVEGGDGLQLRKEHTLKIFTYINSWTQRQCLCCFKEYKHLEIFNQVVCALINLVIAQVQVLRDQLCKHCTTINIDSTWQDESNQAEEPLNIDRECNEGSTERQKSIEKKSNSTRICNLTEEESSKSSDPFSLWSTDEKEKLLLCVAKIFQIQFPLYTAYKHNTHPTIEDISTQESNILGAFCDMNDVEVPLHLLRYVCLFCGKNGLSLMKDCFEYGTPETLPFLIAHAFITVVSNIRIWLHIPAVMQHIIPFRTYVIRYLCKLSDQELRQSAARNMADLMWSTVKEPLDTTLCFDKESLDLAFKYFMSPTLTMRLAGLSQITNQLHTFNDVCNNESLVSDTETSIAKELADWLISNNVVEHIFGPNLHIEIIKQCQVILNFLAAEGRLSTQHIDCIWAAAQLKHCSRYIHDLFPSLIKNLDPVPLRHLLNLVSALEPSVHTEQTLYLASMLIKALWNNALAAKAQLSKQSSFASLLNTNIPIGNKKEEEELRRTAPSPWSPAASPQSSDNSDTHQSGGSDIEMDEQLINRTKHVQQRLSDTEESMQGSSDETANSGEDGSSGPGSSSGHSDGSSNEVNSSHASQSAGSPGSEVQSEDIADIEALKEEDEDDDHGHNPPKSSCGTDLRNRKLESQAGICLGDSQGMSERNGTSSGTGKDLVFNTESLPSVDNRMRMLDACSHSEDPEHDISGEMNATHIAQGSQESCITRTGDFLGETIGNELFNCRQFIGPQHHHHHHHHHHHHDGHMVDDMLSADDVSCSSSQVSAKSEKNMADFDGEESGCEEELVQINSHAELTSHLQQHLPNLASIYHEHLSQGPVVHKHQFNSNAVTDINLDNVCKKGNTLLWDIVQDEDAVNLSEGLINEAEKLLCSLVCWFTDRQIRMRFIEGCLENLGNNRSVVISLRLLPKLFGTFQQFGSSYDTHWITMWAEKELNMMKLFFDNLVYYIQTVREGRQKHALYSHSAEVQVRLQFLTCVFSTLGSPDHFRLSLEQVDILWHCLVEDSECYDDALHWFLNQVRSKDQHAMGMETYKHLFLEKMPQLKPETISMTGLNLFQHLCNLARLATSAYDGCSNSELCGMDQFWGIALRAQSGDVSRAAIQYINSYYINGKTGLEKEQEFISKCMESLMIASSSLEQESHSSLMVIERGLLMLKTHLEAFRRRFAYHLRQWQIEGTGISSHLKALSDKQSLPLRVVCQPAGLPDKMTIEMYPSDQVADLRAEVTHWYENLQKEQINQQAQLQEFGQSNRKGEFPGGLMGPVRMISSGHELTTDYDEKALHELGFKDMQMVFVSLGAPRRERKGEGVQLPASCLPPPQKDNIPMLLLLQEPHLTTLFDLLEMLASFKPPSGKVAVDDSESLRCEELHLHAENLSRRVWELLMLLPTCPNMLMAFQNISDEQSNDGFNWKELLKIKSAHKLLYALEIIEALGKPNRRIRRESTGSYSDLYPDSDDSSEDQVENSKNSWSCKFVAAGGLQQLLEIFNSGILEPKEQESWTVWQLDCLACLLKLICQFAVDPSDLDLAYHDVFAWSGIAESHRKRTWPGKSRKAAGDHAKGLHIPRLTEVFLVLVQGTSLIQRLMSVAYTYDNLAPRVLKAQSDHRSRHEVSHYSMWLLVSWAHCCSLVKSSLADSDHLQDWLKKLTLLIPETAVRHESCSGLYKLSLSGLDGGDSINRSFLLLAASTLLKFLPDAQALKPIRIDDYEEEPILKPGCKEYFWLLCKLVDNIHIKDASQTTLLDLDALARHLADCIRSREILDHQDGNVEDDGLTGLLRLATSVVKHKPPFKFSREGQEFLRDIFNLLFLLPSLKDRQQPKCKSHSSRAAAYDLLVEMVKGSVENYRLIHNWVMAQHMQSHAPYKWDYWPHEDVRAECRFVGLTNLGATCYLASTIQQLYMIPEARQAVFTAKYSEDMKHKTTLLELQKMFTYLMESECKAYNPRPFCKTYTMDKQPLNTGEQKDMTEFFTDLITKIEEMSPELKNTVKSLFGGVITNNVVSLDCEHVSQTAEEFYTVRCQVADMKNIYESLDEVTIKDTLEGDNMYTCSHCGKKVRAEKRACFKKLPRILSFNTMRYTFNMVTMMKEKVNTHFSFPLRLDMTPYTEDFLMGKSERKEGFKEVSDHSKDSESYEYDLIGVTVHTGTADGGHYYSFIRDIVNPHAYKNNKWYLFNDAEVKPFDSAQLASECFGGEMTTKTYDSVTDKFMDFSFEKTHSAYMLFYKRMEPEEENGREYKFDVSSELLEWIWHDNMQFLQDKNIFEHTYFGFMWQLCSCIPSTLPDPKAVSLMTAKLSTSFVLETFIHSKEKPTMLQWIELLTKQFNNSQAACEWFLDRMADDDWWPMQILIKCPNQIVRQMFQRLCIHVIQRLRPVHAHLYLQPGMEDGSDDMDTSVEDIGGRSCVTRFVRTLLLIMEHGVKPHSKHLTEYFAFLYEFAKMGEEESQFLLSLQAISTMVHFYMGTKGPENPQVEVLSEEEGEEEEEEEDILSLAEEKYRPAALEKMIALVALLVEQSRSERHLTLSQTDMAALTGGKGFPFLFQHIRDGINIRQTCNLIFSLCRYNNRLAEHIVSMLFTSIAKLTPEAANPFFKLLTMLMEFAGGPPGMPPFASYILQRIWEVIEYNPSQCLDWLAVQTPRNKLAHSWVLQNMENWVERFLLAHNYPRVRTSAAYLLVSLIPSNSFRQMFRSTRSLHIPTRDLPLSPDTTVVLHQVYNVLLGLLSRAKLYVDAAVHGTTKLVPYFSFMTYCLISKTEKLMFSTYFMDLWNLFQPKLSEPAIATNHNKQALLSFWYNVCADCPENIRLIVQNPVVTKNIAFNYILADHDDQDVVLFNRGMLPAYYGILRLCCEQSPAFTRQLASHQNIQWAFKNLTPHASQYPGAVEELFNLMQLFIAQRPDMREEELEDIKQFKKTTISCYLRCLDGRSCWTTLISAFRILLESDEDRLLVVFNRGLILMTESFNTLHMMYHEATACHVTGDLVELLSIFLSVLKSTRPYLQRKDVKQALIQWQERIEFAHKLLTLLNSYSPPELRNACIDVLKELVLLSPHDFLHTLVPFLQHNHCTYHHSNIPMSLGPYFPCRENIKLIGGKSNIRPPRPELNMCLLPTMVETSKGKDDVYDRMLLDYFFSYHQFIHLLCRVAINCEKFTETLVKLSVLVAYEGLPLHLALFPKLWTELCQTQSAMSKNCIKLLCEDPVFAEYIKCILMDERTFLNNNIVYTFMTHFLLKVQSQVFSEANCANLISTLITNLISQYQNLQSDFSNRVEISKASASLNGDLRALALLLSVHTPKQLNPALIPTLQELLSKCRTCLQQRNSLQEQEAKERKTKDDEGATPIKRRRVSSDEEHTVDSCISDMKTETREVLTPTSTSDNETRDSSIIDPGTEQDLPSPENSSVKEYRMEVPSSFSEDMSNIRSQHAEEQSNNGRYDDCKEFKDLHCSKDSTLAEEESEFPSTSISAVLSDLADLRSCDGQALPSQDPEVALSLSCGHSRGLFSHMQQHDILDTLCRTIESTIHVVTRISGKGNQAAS
In short: (§1)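 HEK293T lysate, 495 µg per sample in Tris/CHAPS/IGEPAL buffer with protease inhibitors, was treated in triplicate with fragment at 200 µM or vehicle for 3 h and then with Biotin-Ahx-Ub-VS at 0.5 µM final for 1 h. Labelled DUBs were NeutrAvidin-enriched, digested with LysC and trypsin, and run by diaPASEF LC-MS/MS. Spectronaut label-free quantities were global-median-normalised, and values are average log2 fragment/vehicle ratios by unpaired t-test on proteins with ≥2 unique peptides.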

[2] = target: T1, USP36 (UniProt Q9P275)
T1 sequence (whole entry): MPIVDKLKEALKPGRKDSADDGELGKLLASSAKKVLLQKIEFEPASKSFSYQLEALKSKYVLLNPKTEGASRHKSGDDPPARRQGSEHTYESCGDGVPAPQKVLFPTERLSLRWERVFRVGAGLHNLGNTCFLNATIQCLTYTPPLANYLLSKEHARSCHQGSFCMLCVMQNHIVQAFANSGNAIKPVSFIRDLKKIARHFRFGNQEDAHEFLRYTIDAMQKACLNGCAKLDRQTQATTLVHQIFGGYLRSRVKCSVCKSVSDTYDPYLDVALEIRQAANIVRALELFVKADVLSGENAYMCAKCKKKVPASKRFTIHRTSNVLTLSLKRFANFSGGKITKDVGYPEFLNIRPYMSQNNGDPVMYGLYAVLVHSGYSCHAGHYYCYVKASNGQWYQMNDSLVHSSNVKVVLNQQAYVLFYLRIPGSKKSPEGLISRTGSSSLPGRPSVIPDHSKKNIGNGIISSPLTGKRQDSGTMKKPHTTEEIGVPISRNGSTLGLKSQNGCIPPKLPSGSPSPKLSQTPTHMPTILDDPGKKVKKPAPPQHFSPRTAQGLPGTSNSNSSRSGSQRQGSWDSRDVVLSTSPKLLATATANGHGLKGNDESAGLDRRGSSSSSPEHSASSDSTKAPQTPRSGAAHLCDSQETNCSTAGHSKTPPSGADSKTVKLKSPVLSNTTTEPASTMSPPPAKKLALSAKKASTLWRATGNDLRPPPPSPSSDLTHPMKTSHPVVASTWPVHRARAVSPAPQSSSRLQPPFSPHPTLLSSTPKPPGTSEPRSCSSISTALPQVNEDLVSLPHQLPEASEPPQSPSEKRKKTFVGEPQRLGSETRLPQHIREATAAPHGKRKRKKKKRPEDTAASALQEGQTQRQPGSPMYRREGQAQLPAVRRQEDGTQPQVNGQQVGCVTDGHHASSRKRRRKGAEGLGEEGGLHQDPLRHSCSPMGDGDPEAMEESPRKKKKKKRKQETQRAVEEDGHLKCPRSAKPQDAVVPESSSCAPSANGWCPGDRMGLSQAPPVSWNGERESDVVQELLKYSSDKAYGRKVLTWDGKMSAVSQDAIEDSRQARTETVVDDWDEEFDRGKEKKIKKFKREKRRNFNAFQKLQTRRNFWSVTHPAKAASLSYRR
In short: as §1

[3] = target: T2, USP38 (UniProt Q8NB14)
T2 sequence (whole entry): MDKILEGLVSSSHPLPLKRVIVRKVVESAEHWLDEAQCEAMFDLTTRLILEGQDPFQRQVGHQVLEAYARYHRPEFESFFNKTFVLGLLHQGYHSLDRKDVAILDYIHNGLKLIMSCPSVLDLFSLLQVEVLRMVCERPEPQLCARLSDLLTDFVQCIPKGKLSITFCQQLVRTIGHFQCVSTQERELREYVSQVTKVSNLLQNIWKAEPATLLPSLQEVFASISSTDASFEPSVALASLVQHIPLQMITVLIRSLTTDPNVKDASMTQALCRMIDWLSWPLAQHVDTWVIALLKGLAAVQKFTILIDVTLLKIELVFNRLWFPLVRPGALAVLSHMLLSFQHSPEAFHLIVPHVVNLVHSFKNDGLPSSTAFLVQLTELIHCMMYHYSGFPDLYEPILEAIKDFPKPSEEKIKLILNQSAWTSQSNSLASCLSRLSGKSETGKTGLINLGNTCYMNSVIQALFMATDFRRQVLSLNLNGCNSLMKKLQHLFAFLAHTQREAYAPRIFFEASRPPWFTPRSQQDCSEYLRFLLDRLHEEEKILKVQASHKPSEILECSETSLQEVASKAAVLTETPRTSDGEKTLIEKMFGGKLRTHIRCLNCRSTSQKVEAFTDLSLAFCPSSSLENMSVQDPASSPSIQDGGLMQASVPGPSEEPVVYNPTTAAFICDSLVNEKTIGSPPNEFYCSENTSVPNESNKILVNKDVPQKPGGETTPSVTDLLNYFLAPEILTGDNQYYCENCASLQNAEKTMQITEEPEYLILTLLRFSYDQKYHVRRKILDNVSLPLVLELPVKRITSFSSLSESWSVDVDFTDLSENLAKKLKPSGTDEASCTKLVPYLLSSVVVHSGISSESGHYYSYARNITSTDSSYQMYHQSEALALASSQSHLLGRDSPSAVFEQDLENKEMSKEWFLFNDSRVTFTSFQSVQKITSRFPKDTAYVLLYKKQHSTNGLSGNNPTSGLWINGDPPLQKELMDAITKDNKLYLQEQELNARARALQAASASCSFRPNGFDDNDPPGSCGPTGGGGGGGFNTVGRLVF
In short: as §1

[4] = target: T3, USP39 (UniProt Q53GS9)
T3 sequence (whole entry): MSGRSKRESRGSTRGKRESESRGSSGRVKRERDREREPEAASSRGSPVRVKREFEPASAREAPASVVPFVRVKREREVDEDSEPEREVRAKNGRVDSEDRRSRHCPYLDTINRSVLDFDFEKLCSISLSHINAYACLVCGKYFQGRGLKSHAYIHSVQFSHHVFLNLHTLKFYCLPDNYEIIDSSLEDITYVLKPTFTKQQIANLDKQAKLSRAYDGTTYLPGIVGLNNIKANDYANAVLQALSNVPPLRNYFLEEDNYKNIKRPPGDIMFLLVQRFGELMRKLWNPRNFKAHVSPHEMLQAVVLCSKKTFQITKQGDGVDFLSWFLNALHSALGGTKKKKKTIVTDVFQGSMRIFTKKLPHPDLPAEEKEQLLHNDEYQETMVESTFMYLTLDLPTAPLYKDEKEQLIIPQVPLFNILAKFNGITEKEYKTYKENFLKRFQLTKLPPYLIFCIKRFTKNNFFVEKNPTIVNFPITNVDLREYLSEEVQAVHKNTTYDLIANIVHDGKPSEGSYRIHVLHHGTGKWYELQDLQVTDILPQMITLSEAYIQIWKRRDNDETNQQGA
In short: as §1

[5] = target: T4, USP4 (UniProt Q13107)
T4 sequence (whole entry): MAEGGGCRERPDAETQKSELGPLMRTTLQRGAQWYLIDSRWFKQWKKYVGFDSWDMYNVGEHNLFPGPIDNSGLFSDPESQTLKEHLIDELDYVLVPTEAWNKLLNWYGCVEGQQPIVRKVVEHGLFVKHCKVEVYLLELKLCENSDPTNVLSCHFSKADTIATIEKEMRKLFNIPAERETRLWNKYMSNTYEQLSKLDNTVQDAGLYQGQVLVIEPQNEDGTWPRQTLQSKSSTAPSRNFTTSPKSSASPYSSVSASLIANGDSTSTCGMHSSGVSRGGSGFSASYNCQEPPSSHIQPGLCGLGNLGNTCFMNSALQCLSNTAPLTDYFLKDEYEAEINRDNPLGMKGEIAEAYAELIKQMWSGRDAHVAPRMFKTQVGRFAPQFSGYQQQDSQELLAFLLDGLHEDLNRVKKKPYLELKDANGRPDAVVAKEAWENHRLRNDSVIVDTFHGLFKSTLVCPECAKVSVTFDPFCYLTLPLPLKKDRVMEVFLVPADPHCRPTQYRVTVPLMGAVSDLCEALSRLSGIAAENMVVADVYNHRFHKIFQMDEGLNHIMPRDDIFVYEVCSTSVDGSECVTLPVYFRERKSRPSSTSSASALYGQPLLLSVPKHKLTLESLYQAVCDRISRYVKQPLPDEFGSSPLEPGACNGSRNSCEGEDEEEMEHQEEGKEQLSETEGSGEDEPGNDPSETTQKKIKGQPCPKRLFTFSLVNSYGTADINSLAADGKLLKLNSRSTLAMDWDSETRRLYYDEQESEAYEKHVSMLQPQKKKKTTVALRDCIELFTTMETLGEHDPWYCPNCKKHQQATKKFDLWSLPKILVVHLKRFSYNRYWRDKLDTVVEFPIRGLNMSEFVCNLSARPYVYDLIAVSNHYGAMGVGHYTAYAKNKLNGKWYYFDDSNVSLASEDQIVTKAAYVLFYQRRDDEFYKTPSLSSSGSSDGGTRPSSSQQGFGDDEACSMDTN
In short: as §1

Measured: log2 ratio of Biotin-Ahx-Ub-VS probe labelling

C[C@@H](NC(=O)CCl)c1cccc(C#N)c1
inactive: [1] -0.444 | [2] 0.00395 | [3] -0.0294 | [4] 0.198 | [5] 0.0193
